The text below walks through data of PubChem BioAssay (NCI).

The panel holds about 83,000 compounds, 20% with a hit somewhere; the sample as a whole holds those more often.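 Assay: single dose, 48 h. Readout: percent growth (0 = no net growth; negative = cell death). Active: <10.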 Unmarked numbers belong to inactive results. Activity calls are given as the source filed them.

The subject of the test is MDA-MB-468 breast. Kind of test: NCI-60 one-dose screen, 48 h (100 = growth as untreated, 0 = no growth, -100 = all killed). The following applies: 10 µM unless noted.
For the compound `Cc1ccc(/C=C(/C#N)n2nnc3cccc(F)c32)cc1`, the growth was -16.1% (active).

Turning to `COc1ccc(C2C=C(c3ccc(Cl)cc3)N=C3SC=CN32)cc1` (centres undefined), the growth is 120%.

On to `O=C(Nc1ccccc1O)c1ccc(CNC(=O)c2ccsc2Nc2ccnc(C(F)(F)F)c2)cc1`, for which the growth was -17.2% (active).

In the case of `COc1ccc(-c2nc(-c3ccccc3)c(-c3ccccc3)[nH]2)cc1OC1CCCC1`, the growth is 40.4%.
